The nature of test [1]: ATG_GRE_CIS: Attagene CIS-FACTORIAL HepG2 Assay for human Glucocorticoid Response Elements (GRE) (AID 2282947). Conditions: HepG2 GRE cis-reporter, Attagene multiplex mRNA; actives raise or lower the signal. Put shortly: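 Following 24 h chemical exposure of transiently transfected HepG2 cells, total RNA was reverse-transcribed and reporter cDNA amplified, fluorescently labelled and sized by capillary electrophoresis. Signal gain or loss was fitted relative to DMSO vehicle.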

Test [2] in a line: ATG_ISRE_CIS: Attagene CIS-FACTORIAL HepG2 Assay for human Interferon Regulatory Factor 1 (IRF1) binding to an Interferon-Stimulated Response Element (ISRE) (AID 2282948). Conditions: HepG2 ISRE cis-reporter (Attagene), mRNA transcription readout; actives raise or lower the signal. The procedure, abridged: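 Transiently transfected HepG2 cells carrying cis-element reporter units, dosed 24 hours. Reporter mRNA quantified by RT-PCR, fluorescent primer extension, HpaI digestion and capillary electrophoresis. Bidirectional fitting relative to DMSO.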

Test [3] can be described thus: ATG_M_32_CIS: Attagene CIS-FACTORIAL HepG2 Assay for M32 Transcription Factor (Internal Marker) (AID 2282949).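 Further: background control marker of the multiplexed CIS panel rather than a real target.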 Conditions: HepG2 Attagene cis-factorial M32 reporter, mRNA; actives raise or lower the signal. The procedure, abridged:
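Fluorescent capillary electrophoresis peaks of HpaI-digested, FAM-labelled RT-PCR reporter products give the signal. Source: transiently transfected human liver HepG2 cells, 24 h after chemical dosing; bidirectional fitting against DMSO.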

Test [4] can be described thus: ATG_M_06_CIS: Attagene CIS-FACTORIAL HepG2 Assay for M06 Transcription Factor (Internal Marker) (AID 2282950). Conditions: HepG2 Attagene CIS-FACTORIAL M06 internal marker reporter; actives raise or lower the signal. The procedure, abridged: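 Cells (HepG2, transiently carrying cis-driven reporter units) receive chemical for 24 h before RNA isolation. Reporter cDNA is PCR-amplified, FAM-labelled by primer extension, HpaI-digested and sized on a capillary analyser.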

The target in test [5] is Hypoxia-inducible factor 1-alpha (Homo sapiens) (UniProt Q16665). Description: ATG_HIF1a_CIS: Attagene CIS-FACTORIAL HepG2 Assay for human Hypoxia Inducible Factor 1 (HIF1A) (AID 2282951). Conditions: HepG2 Attagene cis-factorial HIF1a reporter transcription; actives raise or lower the signal. Put shortly:
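HepG2, transient cis-reporter library, 24 h dosing. RNA → RT (oligo dT) → PCR → 6-FAM primer extension → HpaI → CE. Bidirectional curve fit vs DMSO.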

In test [6] the target is Hepatocyte nuclear factor 6 (Homo sapiens) (UniProt Q9UBC0). The test can be described thus: ATG_HNF6_CIS: Attagene CIS-FACTORIAL HepG2 Assay for human Hepatocyte Nuclear Factor 6 (HNF6) (AID 2282952). Conditions: HepG2 Attagene cis-factorial HNF6 reporter transcription; actives raise or lower the signal. Put shortly: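 Reporter mRNA induction or loss in HepG2 after 24 h exposure; transient cis-MRTU transfection; fragments quantified by capillary electrophoresis; bidirectional analysis, DMSO as negative control.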
Chain of Hepatocyte nuclear factor 6 (Homo sapiens) (Q9UBC0 whole entry, looked up, the tested form may be a part): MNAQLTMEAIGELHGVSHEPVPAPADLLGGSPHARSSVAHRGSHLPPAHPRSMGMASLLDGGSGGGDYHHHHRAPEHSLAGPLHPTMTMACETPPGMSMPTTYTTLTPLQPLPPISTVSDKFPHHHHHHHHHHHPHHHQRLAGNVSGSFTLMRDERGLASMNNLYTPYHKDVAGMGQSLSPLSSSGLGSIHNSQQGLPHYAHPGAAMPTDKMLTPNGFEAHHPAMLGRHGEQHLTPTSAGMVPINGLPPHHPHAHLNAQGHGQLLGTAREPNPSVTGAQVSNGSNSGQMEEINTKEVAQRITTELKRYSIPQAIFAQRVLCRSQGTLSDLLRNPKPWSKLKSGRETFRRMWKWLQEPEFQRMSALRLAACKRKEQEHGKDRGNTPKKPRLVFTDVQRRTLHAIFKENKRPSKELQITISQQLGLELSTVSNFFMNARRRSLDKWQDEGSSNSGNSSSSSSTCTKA

The target in test [7] is Heat shock factor protein 1 (Homo sapiens) (UniProt Q00613). Description: ATG_HSE_CIS: Attagene CIS-FACTORIAL HepG2 Assay for human Heat Shock Transcription Factor 1 (HSE) (AID 2282953). Conditions: HepG2 HSE cis-reporter, Attagene RNA transcription; actives raise or lower the signal. The procedure, abridged:
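Liver-derived HepG2 cells carry transiently introduced multiple reporter units governed by cis promoters. Reporter RNA measured 24 h post-dose through reverse transcription, PCR amplification, fluorescent labelling and capillary electrophoresis, normalised to DMSO.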

Test [8] in a line: ATG_MRE_CIS: Attagene CIS-FACTORIAL HepG2 Assay for human Metal Responsive Element (MRE) (AID 2282954). Conditions: HepG2 MRE cis-reporter transcription, Attagene multiplex; actives raise or lower the signal. The procedure, abridged: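 Step one: transfect HepG2 with cis-regulated reporter units. Step two: dose 24 h. Step three: isolate RNA, RT-PCR, 6-FAM label, HpaI digest, capillary electrophoresis. Fit bidirectionally to DMSO.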

The nature of test [9]: ATG_PBREM_CIS: Attagene CIS-FACTORIAL HepG2 Assay for human Phenobarbital-responsive Enhancer Module (PBREM) (AID 2282955). Conditions: HepG2 PBREM cis-reporter, Attagene multiplexed transcription; actives raise or lower the signal. The procedure, abridged:
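HepG2, transient MRTU transfection, 24 h dosing; RNA → oligo(dT) RT → PCR → 6-FAM extension → HpaI → CE. Bidirectional fit vs DMSO.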

The target of test [10] is Bile acid receptor (Homo sapiens) (UniProt Q96RI1). Description: ATG_IR1_CIS: Attagene CIS-FACTORIAL HepG2 Assay for human Nuclear Receptor Subfamily 1 Group H Member 4 (NR1H4), IR1 submotif (AID 2282946). Conditions: IR1 reporter transcription, actives raise or lower the signal. Put shortly: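 Transient MRTU transfection, HepG2; 24 h dosing; RNA → RT-PCR → 6-FAM primer extension → HpaI digest → capillary electrophoresis fluorescence. Gain/loss of signal fitted relative to DMSO.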
Chain of Bile acid receptor (Homo sapiens) (Q96RI1 whole entry, looked up): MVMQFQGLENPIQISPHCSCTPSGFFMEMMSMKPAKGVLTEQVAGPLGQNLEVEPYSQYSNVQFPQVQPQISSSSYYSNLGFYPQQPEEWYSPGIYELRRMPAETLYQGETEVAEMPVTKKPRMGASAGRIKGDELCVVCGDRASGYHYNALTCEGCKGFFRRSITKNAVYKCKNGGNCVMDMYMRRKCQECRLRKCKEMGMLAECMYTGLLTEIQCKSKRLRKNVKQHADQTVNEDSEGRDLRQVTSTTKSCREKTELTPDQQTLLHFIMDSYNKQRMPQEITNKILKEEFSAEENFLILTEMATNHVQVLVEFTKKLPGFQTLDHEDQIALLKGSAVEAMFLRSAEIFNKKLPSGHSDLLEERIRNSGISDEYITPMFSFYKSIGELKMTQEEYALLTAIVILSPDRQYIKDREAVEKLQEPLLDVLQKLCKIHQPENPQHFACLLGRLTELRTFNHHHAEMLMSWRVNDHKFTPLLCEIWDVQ

A structure can be active in one record and inactive in another. Active and inactive are the calls of the source. How the source made its calls: active means hit-call score of the fitted dose curve at least 0.9, where 1 is the maximum; inactive means score below 0.9.

A word on the AC50: it is the concentration giving half of the maximal activity seen.

Chain of Heat shock factor protein 1 (Homo sapiens) (Q00613 whole entry, looked up): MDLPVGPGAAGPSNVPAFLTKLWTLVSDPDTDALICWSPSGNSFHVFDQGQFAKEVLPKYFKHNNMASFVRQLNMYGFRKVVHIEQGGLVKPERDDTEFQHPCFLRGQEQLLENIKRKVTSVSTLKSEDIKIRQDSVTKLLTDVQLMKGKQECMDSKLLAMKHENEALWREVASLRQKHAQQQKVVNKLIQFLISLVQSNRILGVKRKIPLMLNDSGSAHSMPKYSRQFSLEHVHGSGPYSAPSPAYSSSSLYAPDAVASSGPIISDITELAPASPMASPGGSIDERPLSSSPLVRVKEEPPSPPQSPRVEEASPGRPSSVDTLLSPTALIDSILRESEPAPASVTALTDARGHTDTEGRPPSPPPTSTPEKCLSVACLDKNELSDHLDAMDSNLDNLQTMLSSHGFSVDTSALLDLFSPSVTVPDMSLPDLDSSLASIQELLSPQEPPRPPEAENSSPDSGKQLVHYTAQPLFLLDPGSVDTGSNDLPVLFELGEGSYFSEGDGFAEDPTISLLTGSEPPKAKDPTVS
Chain of Hypoxia-inducible factor 1-alpha (Homo sapiens) (Q16665 whole entry, looked up): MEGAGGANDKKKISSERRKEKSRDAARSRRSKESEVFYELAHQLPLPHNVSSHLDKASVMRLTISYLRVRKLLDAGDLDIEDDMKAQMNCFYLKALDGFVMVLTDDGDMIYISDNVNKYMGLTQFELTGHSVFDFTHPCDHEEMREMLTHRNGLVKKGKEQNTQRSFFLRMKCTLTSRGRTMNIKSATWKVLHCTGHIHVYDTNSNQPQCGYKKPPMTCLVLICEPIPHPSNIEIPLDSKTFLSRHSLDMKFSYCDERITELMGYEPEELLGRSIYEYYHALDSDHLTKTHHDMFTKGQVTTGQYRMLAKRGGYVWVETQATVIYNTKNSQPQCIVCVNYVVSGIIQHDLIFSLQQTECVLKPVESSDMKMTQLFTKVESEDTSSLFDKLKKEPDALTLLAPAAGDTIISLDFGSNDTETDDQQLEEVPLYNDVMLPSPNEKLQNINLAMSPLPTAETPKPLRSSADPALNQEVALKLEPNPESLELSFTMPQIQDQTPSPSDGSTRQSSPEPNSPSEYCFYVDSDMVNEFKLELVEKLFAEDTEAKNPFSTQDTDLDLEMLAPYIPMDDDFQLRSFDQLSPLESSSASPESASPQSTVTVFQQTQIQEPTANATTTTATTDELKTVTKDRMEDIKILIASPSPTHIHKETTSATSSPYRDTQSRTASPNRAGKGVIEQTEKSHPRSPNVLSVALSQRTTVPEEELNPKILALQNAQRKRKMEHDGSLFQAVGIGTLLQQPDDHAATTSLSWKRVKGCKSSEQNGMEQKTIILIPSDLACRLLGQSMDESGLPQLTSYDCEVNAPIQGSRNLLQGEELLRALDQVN

As for `CCCc1ccccc1`, the result in [1], in test [2], in test [3], in [4], in test [6] and in test [7] was inactive. Further, the result in test [8] and in [9] was inactive. Moreover, the AC50 in test [5] was 60.7 µM (active).

`O=C(O)c1ccc2c(c1)nc(C(=O)NC1CCN(C3CC3)CC1)n2Cc1cc(-c2ccc(Cl)s2)on1`: the call in test [10], in test [2], in test [3], in test [4], in [5] and in test [6] was inactive. Also, the outcome in test [7], in [8] and in [9] was inactive.

With `C[C@]12C=CC(=O)C=C1CC[C@H]1[C@@H]3C[C@@H](O)[C@](O)(C(=O)CO)[C@@]3(C)C[C@H](O)[C@@]12F`, in test [1], the AC50 was 0.14 µM (active). Further, the call in test [2], in [3], in test [4], in test [5], in test [6] and in test [7] was inactive. Also, in test [8], the call was inactive.

With `CC(C)C(=O)Nc1ccc([N+](=O)[O-])c(C(F)(F)F)c1`, the compound was classed as inactive in [10], in [2], in [3], in test [4], in test [6] and in [9]. The AC50 was 167 µM (active) in [7] and 100 µM (active) in test [8].

In the case of `OCCOCCOCCO`, the outcome in test [1], in [2], in test [3], in test [4], in test [5] and in test [6] was inactive. Moreover, the compound was called inactive in test [7], in test [8] and in test [9].

With `OC(Cn1cncn1)(Cn1cncn1)c1ccc(F)cc1F`, the call in test [1], in test [2], in test [3], in test [4], in test [5] and in [6] was inactive. Also, the call in [7] and in test [8] was inactive.

Consider `COCc1nnc(-c2ccc[n+]([O-])c2)n1-c1c(Cl)c(Cl)cc2[nH]c(=O)c(=O)[nH]c12`, for which the outcome in [10], in [2], in test [3], in [4], in test [5] and in test [6] was inactive. The outcome in test [7] and in test [8] was inactive.

For `Cn1c(=O)c2[nH]cnc2n(C)c1=O`, the result in test [10], in test [2], in [3], in test [4], in test [6] and in [7] was inactive. Also, the call in test [8] was inactive.

As for `CCCCCCCC/C=C\CCCCCCCC(=O)OC[C@@H](O)[C@H]1OC[C@H](O)[C@H]1O`, the call in test [1], in test [2], in test [3], in test [4], in test [5] and in test [6] was inactive. Moreover, the compound was called inactive in test [7] and in test [8].

`CC[C@H](C)C(=O)O[C@H]1C[C@H](O)C=C2C=C[C@H](C)[C@H](CC[C@@H](O)C[C@@H](O)CC(=O)O)[C@H]21`: the compound was called inactive in [1], in test [2], in test [3], in test [4], in test [5] and in [6]. Besides, the call in test [7] and in test [8] was inactive.

`O=C(NO)C1(NS(=O)(=O)c2ccc(Oc3ccc(F)cc3)cc2)CCOCC1`: the call in test [1], in test [2], in test [3], in test [4], in test [5] and in [6] was inactive. Moreover, the result in [7] and in [8] was inactive.

On to `CCc1ccc(O)c(C(C)(C)C)c1`, for which the result in [1], in test [2], in test [3], in test [4], in test [6] and in test [7] was inactive. Also, the outcome in test [8] was inactive. The AC50 in [5] is 56.3 µM (active).

Consider `O=S1(=O)CCCO1`, for which the call in test [1], in test [2], in test [3], in [4], in [5] and in [6] was inactive. In addition, the result in test [7], in test [8] and in [9] was inactive.

Take `OCc1ccccc1`: the call in test [1], in [2], in test [3], in test [4], in test [5] and in [6] was inactive. Moreover, the result in test [7], in test [8] and in [9] was inactive.

Turning to `CCCCC(CC)C(=O)OCCOCCOCCOC(=O)C(CC)CCCC` (configuration not stated), the outcome in [1], in [2], in test [3], in test [4], in test [5] and in [6] was inactive. In addition, the result in test [7], in [8] and in test [9] was inactive.

As to `c1ccc2c(c1)-c1cccc3c1c-2cc1ccccc13`, the compound was called inactive in [1], in [2], in [3], in [4], in test [5] and in [6]. The call in test [7], in test [8] and in test [9] was inactive. Moreover, the AC50 in test [5] was 4.67 µM (active).

Regarding `O=C(O)c1cccc(C[C@@H]2COc3ccc(OCc4nc5cc(F)ccc5s4)cc3[C@@H]2O)c1`, the compound was classed as inactive in test [1], in test [3], in [4], in test [5], in [6] and in test [9]. Also, the AC50 in test [2] is 163 µM (active); in [7], 168 µM (active); in test [8], 154 µM (active).

Turning to `O=C(O)CO`, the compound was classed as inactive in [2], in [3], in test [4], in test [5], in test [6] and in test [7]. For the same compound, the call in test [8] and in test [9] was inactive.

Turning to `OC(CCl)CCl`, the result in test [1], in test [2], in test [3], in test [4], in test [5] and in test [6] was inactive. Further, the result in test [7], in test [8] and in [9] was inactive.

Take `Cn1cc[nH]c1=S`: the compound was called inactive in test [2], in test [3], in test [4], in test [7], in test [8] and in [9].

`CCCC(CCC)C(=O)O`: the call in [1], in [2], in test [3], in [4], in test [5] and in test [7] was inactive. In addition, in [8], the outcome was inactive.

For `OCC(CO)(CO)CO`, the result in [2], in test [3], in test [4], in [5], in [6] and in test [7] was inactive. Besides, the compound was called inactive in [8] and in test [9].

The values above are taken from PubChem BioAssay (EPA / NIEHS).
